Compound activity (PubChem)
V-ATPase pHluor: alters yeast V-ATPase proton transport | S. cerevisiae, pHLuorin cytosolic pH fluorescence | response, % at 10 µM | AID 504577 | hit rate 0.37% among 350,000; in the data active means response mostly above about 7.3%, no sharp cut-off; inactive means mostly below about 5.4%; further: actives read high
Efflux pump mplx: antifungal efflux pump inhibition, Nile Red retention. S. cerevisiae Candida pump triplex. inhibition, % at 10 µM. hit rate 0.44% among 330,000. AID 485275;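 active means plate passing quality check with inhibition over a set limit, or well fluorescence over plate mean plus 4 SD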;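 further: Nile Red retained in pooled yeast measured as flow cytometry median fluorescence; 0% = buffer negative control and 100% = Enniatin B positive control; higher means more Nile Red kept so more efflux inhibition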
AI-2 QS mod: Vibrio harveyi AI-2 quorum sensing modulation; Vibrio harveyi JMH597 AI-2 luminescence/OD600 ratio, 9 h; active compounds read low; strain lacks LuxN and CqsS sensors; 0 = neutral-control median; activity change, % at 7.5 µM; hit rate 0.4% among 300,000; in the data active means activity change below about -75%, passing the limit was not always enough;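 further: luminescence divided by OD600 gain over 9 h not by final OD600 alone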
ATG4B inhibitor: blocks human ATG4B protease cleavage of LC3 substrate; Q9Y4P1; ATG4B cleavage of LC3-PLA2, NBD-HPC fluorescence, 1 h; inhibition, % at 8.33 µM; hit rate 0.51% among 340,000; AID 504462; in the data active means inhibition above about 40%
Target sequence (Q9Y4P1 whole entry, looked up): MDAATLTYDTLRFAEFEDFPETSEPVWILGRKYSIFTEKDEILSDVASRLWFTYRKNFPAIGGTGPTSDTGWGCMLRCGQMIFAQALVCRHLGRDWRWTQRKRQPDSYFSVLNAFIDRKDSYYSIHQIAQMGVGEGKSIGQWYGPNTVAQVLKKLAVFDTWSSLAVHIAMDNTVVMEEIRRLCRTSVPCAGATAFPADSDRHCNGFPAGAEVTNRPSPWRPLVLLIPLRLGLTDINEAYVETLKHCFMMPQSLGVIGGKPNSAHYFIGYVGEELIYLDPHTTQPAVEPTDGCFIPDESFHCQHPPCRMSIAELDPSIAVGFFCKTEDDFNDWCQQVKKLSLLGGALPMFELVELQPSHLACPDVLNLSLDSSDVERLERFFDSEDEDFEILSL
Mot1-301 SUMO: SUMOylation pathway inhibition by Mot1-301 growth rescue; hit rate 1% among 320,000; growth rescue, % at 18.8 µM; S. cerevisiae Mot1-301 growth rescue, ATP luminescence, 38.5C; percent above DMSO median, 100 means doubled; AID 2716;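 active means every valid replicate shows activation above 250% relative to neutral control wells; inactive means the rest, any valid replicate at or below 250%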;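 further: OY570 slx delta 5 strain wells were the positive control but not used for scaling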
JMH597 growth: retest: blocks Vibrio harveyi JMH597 growth; shares compounds with AI-2 QS mod; OD600 absorbance, 9 h; lacks LuxN and CqsS sensors; growth inhibition, % at 7.5 µM; hit rate 1% among 750; AID 2726;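 active means every replicate shows growth inhibition above 50%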
BB721 lum counter: retest counter-screen: luminescence loss in constitutive-on quorum sensing strain BB721 | shares compounds with AI-2 QS mod | inhibition, % at 7.5 µM | hit rate 95% among 750 | AID 2727 | Vibrio harveyi BB721 luminescence, 9 h;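 active means inhibition above about 80% in every replicate, not just on average, limit read from the data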
BB721 growth: retest Vibrio harveyi BB721 growth inhibition; shares compounds with AI-2 QS mod; OD600 absorbance, 9 h; growth inhibition, % at 7.5 µM; hit rate 3% among 750;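 active means every replicate shows growth inhibition above 50%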
AI-2 QS JMH597: Vibrio harveyi AI-2 signaling luminescence modulation – JMH597 strain, confirmation; Vibrio harveyi JMH597 AI-2 quorum sensing luminescence, 9 h; luxN and CqsS knockout, AI-2 only; hit rate 97% among 750; shares compounds with AI-2 QS mod; inhibition, % at 7.5 µM;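 active means every replicate shows more than 75% inhibition of signal versus neutral control wells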
* marks the source's active call; other numbers are inactive results. Only some compounds are listed: those with a hit (about 2.5% of all), similar ones and a draw of the others.

CC(C(=O)NCCCc1ccccc1)n1cccc1C(=O)c1ccccc1 (stereo not given) was read as V-ATPase pHluor 3, Efflux pump mplx 0, AI-2 QS mod 6, ATG4B inhibitor -6 and Mot1-301 SUMO 298.
O=C(O)c1ccccc1C(=O)Nc1cc(-c2ccccc2)[nH]n1 was read as V-ATPase pHluor -1, Efflux pump mplx 0, AI-2 QS mod 29, ATG4B inhibitor 10 and Mot1-301 SUMO 8.
Screening O=C(Cc1ccccc1)c1ccc(N2CCOCC2)cc1 returned V-ATPase pHluor 1 and ATG4B inhibitor -7.
For Nc1nonc1-n1nnc(C(=O)N/N=C/c2cc(Br)ccc2O)c1CNc1ccccc1 the results were V-ATPase pHluor -4, Efflux pump mplx 0, AI-2 QS mod 9, ATG4B inhibitor 3 and Mot1-301 SUMO 234.
CN1CCN(S(=O)(=O)c2ccc(Oc3ccc(Br)cc3F)nc2)CC1 was read as V-ATPase pHluor 0, Efflux pump mplx 0, AI-2 QS mod -84*, ATG4B inhibitor 3, Mot1-301 SUMO -5, JMH597 growth 6, BB721 lum counter 82*, BB721 growth -29 and AI-2 QS JMH597 99*.
For COCCNC(=O)C(c1cccs1)N(CCc1ccccc1)C(=O)Cn1nnc2ccccc21 (stereo not given) the results were V-ATPase pHluor 3, Efflux pump mplx 0, AI-2 QS mod -6, ATG4B inhibitor -18 and Mot1-301 SUMO -5.
Screening CN(C)c1ccc(C=C2C(=O)OC(C)(C(C)(C)C)OC2=O)cc1 (stereo not given) returned V-ATPase pHluor 2, Efflux pump mplx 0, AI-2 QS mod 22, ATG4B inhibitor -2 and Mot1-301 SUMO 311*.
Cc1ccc(C(=O)CCC(=O)Nc2cccc(C)c2)cc1 was read as V-ATPase pHluor 0, Efflux pump mplx 0, AI-2 QS mod -89*, ATG4B inhibitor 5, Mot1-301 SUMO 114, JMH597 growth 39, BB721 lum counter 96*, BB721 growth 27 and AI-2 QS JMH597 97*.
`CCN1C(=O)CC(NC2CCN(C(=O)c3ccc(F)cc3)CC2)C1=O` (stereo not given) gave V-ATPase pHluor -1, Efflux pump mplx 0, AI-2 QS mod 8, ATG4B inhibitor 0 and Mot1-301 SUMO 3.
Screening O=C(C1CC1)N1CCc2cc(S(=O)(=O)NCCC3=CCCCC3)ccc21 returned V-ATPase pHluor -3, Efflux pump mplx 0, AI-2 QS mod 0, ATG4B inhibitor -11 and Mot1-301 SUMO 18.
For CCCCCCOc1ccc(N2C(=O)CC(SCCN)C2=O)cc1 (stereo not given) the results were V-ATPase pHluor -1, Efflux pump mplx 0, AI-2 QS mod -85*, ATG4B inhibitor -2, Mot1-301 SUMO -10, JMH597 growth 28, BB721 lum counter 88*, BB721 growth 6 and AI-2 QS JMH597 96*.
O=C(N/N=C/c1ccccc1)c1ccco1 was read as V-ATPase pHluor 3, Efflux pump mplx 0, AI-2 QS mod 7, ATG4B inhibitor -2 and Mot1-301 SUMO 6.
`Cc1nn(-c2ccccc2)c(C)c1CNC(=O)c1ccc(S(=O)(=O)NCc2ccco2)cc1` gave V-ATPase pHluor 20*, Efflux pump mplx 0, ATG4B inhibitor -4 and Mot1-301 SUMO -3.
Screening COC(=O)c1cc(OC)c(OC)cc1NC(=O)c1ccc(Br)o1 returned V-ATPase pHluor -2, Efflux pump mplx 0, AI-2 QS mod inconclusive, ATG4B inhibitor 2, JMH597 growth -18, BB721 lum counter -2, BB721 growth -19 and AI-2 QS JMH597 1.
For CC1=NN(c2ccccc2)C(=O)/C1=C\c1c(C)[nH]n(-c2ccccc2)c1=O the results were V-ATPase pHluor -1, Efflux pump mplx 0, AI-2 QS mod 22, ATG4B inhibitor 5 and Mot1-301 SUMO 26.
`CNc1ccc(S(=O)(=O)NCC(=O)OC(C)C(=O)N(C)Cc2ccccc2)cc1[N+](=O)[O-]` (stereo not given) gave V-ATPase pHluor 1, Efflux pump mplx 0, ATG4B inhibitor -6 and Mot1-301 SUMO 64.
Cc1cc(NS(=O)(=O)c2ccc(NC(=O)CCc3ccccc3)cc2)no1 was read as V-ATPase pHluor -3, Efflux pump mplx 0, AI-2 QS mod -91*, ATG4B inhibitor -5, Mot1-301 SUMO -7, JMH597 growth 21, BB721 lum counter 95*, BB721 growth 17 and AI-2 QS JMH597 97*.
Screening Cc1noc(C)c1CSCC(=O)N(C)CC(=O)Nc1ccc(Cl)c(C(F)(F)F)c1 returned V-ATPase pHluor -1, Efflux pump mplx 0, AI-2 QS mod -87*, ATG4B inhibitor 2, Mot1-301 SUMO -21, JMH597 growth 13, BB721 lum counter 95*, BB721 growth -4 and AI-2 QS JMH597 96*.
CC(=O)c1ccc(NCCC(=O)c2ccccc2)cc1 was read as V-ATPase pHluor -1, Efflux pump mplx 0, AI-2 QS mod -83*, ATG4B inhibitor -20, Mot1-301 SUMO -3, JMH597 growth 18, BB721 lum counter 93*, BB721 growth 9 and AI-2 QS JMH597 95*.
`O=C(O)c1oc2ccccc2c1CSc1ccc(Cl)cc1` gave V-ATPase pHluor -2, Efflux pump mplx 0, AI-2 QS mod 16, ATG4B inhibitor 11 and Mot1-301 SUMO -7.
NC(=S)N/N=C/c1cccc(/C=N/NC(N)=S)c1 was read as V-ATPase pHluor 2, Efflux pump mplx 0, AI-2 QS mod 49, ATG4B inhibitor -2 and Mot1-301 SUMO -29.
`O=S(=O)(c1ccccc1)c1ccc(NCc2ccco2)cc1` gave V-ATPase pHluor 1, Efflux pump mplx 0, AI-2 QS mod -94*, ATG4B inhibitor 7, Mot1-301 SUMO -13, JMH597 growth 7, BB721 lum counter 52, BB721 growth -38 and AI-2 QS JMH597 98*.
For CC1(C)N=C(c2ccccc2)C(=O)N1 the results were V-ATPase pHluor 3, Efflux pump mplx 0, AI-2 QS mod 12, ATG4B inhibitor -2 and Mot1-301 SUMO -22.
c1ccc(CSc2nnc(-c3cccnc3)o2)cc1 was read as V-ATPase pHluor 0, Efflux pump mplx 0, AI-2 QS mod -95*, ATG4B inhibitor -1, Mot1-301 SUMO 1, JMH597 growth -12, BB721 lum counter 99*, BB721 growth -24 and AI-2 QS JMH597 99*.
For CN(C)c1cccc2c1c(NC(=O)c1ccc(F)cc1)nn2C the results were V-ATPase pHluor -3, Efflux pump mplx 0, AI-2 QS mod 19, ATG4B inhibitor -2 and Mot1-301 SUMO 27.
